# The whole screen tested about 360,000 compounds, of which about 2,400 (0.67%) were called active. The sample holds actives, similar compounds and a random draw of the others, so the mix is not that of the screen. Unmarked numbers belong to inactive results. Cut-off read from the data, not from the text of the source: active = enhancement above about 30%; inactive = the rest. Peptide text beside a SMILES is read from it. * marks the point of attachment. OPac = O=C(CO*)c1ccccc1; Bz = O=C(c1ccccc1)*
# Biological target: Thyrotropin-releasing hormone receptor (Homo sapiens) (UniProt P34981)
# Test: qHTS for Small Molecule Agonists and Allosteric Enhancers of Human TRH Receptor: Primary Screen for Enhancers; note: 0% is about no effect
# Details: TRHR cells, fluo-8 calcium fluorescence, EC20 TRH enhancement; at 2 µM; hits give high values
# Source text: NIH Chemical Genomics Center [NCGC] NIH Molecular Libraries Probe Centers Network [MLPCN] MLPCN Grant: MH089816-01 Assay Submitter (PI): Marvin Gershengorn This project aims to identify small drug-like molecules that activate (agonists) the thyrotropin releasing hormone (TRH) receptor (TRHR) or enhance its TRH-stimulated activity (allosteric enhancers). TRHR, a drug-accessible cell surface receptor expressed in specific brain regions, and its ligand TRH have been implicated in several central nervous system disorders, including depression and anxiety. Small molecule TRHR agonists or allosteric enhancers that are metabolically stable and able to cross the blood-brain barrier might serve as probes to elucidate the roles of brain TRH receptors in animal models, and might be valuable as lead compounds for the development of drugs to treat patients with central nervous system disorders. Upon TRHR-Gq activation in TRHR cells, intracellular calcium is released from stores in the endoplasmic reticulum. […] This primary screen measures compound-induced enhancement of an EC20 stimulation of the receptor by its native ligand.
# For the HTS assay freshly prepared cells are plated at a density of 2000/well in 3 ul of complete DMEM medium containing 10% serum in 1536-well plates and cultured over night at 37 C in a humidified incubator with 5% CO2. The next day, 2 ul of a no wash calcium dye (ABD Bioquest) was added to the cells and plates were incubated at room temperature for 1 hour. For the assay, assay plates were loaded into the FDSS kinetic plate reader. A 10 cycle (1 second/cycle) baseline measurement is taken and then the FDSS online 1536 pintool delivers 23 nl of compound library (as well as TRH controls) to the plate. The plate is measured for kinetically at 1 cycle/sec for 180 seconds and is considered to be the agonist portion of the assay (eg, compounds which activate a positive calcium response during this portion are flagged as potential agonists). Following the 180 second read, 1 ul of either an EC20 (positive modulation assay) is delivered by an onboard pipette head. Measurements are taken kinetically for an additional 180 seconds. TRHR FDSS Screening Protocol 1. Reagent, 3 uL 2000 cells/well 1536 TC treated Black plate in media containing 10% FCS 2. Time, 18 hours, 33.5C 5% CO2 (cells grown at 37C) 3. Reagent, 2 uL ABD fluo-8 Ca dye 4. Time, 30 min-1.5hrs hours, Room temp (6 plates/batch) 5. Detector, EX 480/EM 530C, FDSS 10 cycles baseline (1sec/cycle) 6. Compound, 23 nL of stock solution from library 7. Detector, EX 480/EM 530C, FDSS 230 cycles (1sec/cycle) Agonist mode 8. Compound, 1 ul EC20 of TRH made up in HEPES HBSS, 10 nM final 9. Detector, EX 480/EM 530C, FDSS 100 cycles (1sec/cycle) Potentiator mode
# Sequence of Thyrotropin-releasing hormone receptor (Homo sapiens) (P34981 whole entry, looked up): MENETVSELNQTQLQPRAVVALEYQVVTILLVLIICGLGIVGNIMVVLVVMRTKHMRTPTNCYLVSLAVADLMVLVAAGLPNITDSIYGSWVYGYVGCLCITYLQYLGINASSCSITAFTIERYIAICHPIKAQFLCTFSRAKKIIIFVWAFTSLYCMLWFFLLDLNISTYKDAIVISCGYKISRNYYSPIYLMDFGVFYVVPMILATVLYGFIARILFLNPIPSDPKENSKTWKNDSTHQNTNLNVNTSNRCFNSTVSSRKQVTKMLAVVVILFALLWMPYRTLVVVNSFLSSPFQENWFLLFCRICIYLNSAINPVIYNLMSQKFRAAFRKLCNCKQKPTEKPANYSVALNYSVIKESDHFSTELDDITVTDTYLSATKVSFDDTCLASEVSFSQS
row,SMILES,enhancement
1,Cc1cccc(CC(=O)Nc2cccc(-c3cn4cccnc4n3)c2)c1,-2.19%
2,O=c1c2cccnc2n(Cc2cccc(F)c2)c(=O)n1Cc1ccccc1Cl,-4.81%
3,O=c1o[nH]c(-c2ccccc2)c1N=Nc1c(F)cccc1Cl,45.6% (active)
4,CC(CCc1ccccc1)NC(=O)c1cnc(Cl)c(Cl)c1 (configuration not stated),-11.8%
5,Cc1ccc(N(C(=O)CNC(=O)c2ccco2)C(C(=O)NC2CCCC2)c2ccncc2)cc1 (configuration not stated),0.937%
6,COc1ccc(C2(O)C(=O)Nc3ccccc32)cc1 (configuration not stated),-4.9%
7,Cc1ccc(Nc2c(-c3ccc(N(C)C)cc3)nc3nc[nH]n23)cc1,1.88%
8,Cc1[nH]c2ccccc2c1C(=O)CN1CCCC(C)C1 (configuration not stated),-2.86%
9,CC12CCC(C(=O)N3CCN(c4ncccn4)CC3)(c3nc4ccccc4nc31)C2(C)C (configuration not stated),-2.73%
10,N#Cc1nc(Nc2cc(F)cc(Cl)c2)nc(NC2CCCC2)n1,-2.09%
11,CCOc1cc(C2C(C(=O)Nc3ccc(OC)cc3)=C(C)Nc3nc(SC)nn32)ccc1O (configuration not stated),-5.28%
12,CCCCCn1c(CCNC(=O)c2ccc(F)cc2)nc2ccccc21,-6.28%
13,COc1ccc(C2Sc3ccccc3NC3=C2C(=O)c2ccccc23)c(OC)c1OC (configuration not stated),-4.93%
14,O=c1[nH]c2cccnc2n(CCNc2ncc(C(F)(F)F)cc2Cl)c1=O,48.4% (active)
15,COc1ccc(CCNC(=O)c2cn(C)c3ccc(S(=O)(=O)N(C)C4CCCCC4)cc3c2=O)cc1OC,-14.3%
16,O=C(CNC(=O)c1ccccc1)NCC(=O)OCC(=O)c1ccccc1 (Bz-Gly-Gly-OPac),48.2% (active)
17,Cc1cccc(-c2nnc(SCC(=O)N3CCCc4ccccc43)o2)c1,-6.5%
18,COc1ccc(NC(=O)C2CCCN(S(=O)(=O)c3cccc4nonc34)C2)cc1Cl (configuration not stated),-6.01%
19,COc1ccc(CCNC(=O)CCCn2c(=O)c3ccccc3n(Cc3ccc(F)cc3Cl)c2=O)cc1OC,4.63%
20,CC1Cc2cc(S(=O)(=O)CCC(=O)NCc3ccc(Cl)cc3)ccc2N1C(=O)C1CC1 (configuration not stated),3.17%
21,CCc1nc2ccccc2c(C(=O)OC2CCCCC2=O)c1C (configuration not stated),-2.51%
22,COC(=O)c1sc2ncccc2c1-n1c(C)ccc1C,4.46%

row,SMILES,enhancement
1,CCn1c(=O)c(=O)n(CC)c2cc(N3CCCCC3)c(NC(=O)c3cccc(F)c3)cc21,4.18%
2,O=C(COc1ccccc1Cl)N1CCCCCCC1,-0.869%
3,C[C@H](NC(=O)NCCc1ccccc1)C(=O)O,33.9% (active)
4,Cc1ccc(S(=O)(=O)N2CCC(N3CCCCCC3)CC2)cc1,26.1%
5,Cc1cc(Cl)ccc1OCC(=O)N(Cc1ccc(N(C)C)cc1)C1CCS(=O)(=O)C1 (configuration not stated),-2.26%
6,Cc1ccc(C(=O)Nc2ccc(OCc3cc(=O)n4c(C)csc4n3)cc2)cc1,44.4% (active)
7,O=C(NCc1nnc(C(=O)Nc2ccc(C(F)(F)F)cc2Cl)o1)c1ccccc1,0.059%
8,O=S(=O)(c1ccccc1)c1nc(-c2ccccc2F)oc1NCc1cccnc1,0.0883%
9,COc1ccc(Cn2c(C(=O)O)c(CNCc3cccc(OC)c3)c3ccc(C)cc32)cc1,4.01%
10,CCc1nn(CC(=O)N2CCN(c3cccc(C(F)(F)F)c3)CC2)c(=O)c2cc3occc3n12,6.05%
11,Cc1ccc(NC(=O)COC(=O)CNC(=O)c2ccc(Cl)cc2Cl)cc1S(=O)(=O)N1CCOCC1,1.95%
12,CCc1ccc(NC(=O)c2cc3c(=O)n(Cc4cccnc4)ccc3nc2C)cc1,3.22%
13,O=C(Nc1ccccc1N1CCOCC1)c1ccncc1,6.76%
14,COn1c(-c2ccc(Cl)cc2Cl)nc2ncccc21,31.3% (active)
15,Cc1cccc(C(=O)NCc2nnc(SC(C)C(=O)Nc3nnc(C)s3)n2C)c1 (configuration not stated),37.6% (active)
16,COc1ccc(S(=O)(=O)N/N=C\c2ccc(OC)c(COc3ccc(C)cc3[N+](=O)[O-])c2)cc1,-2.77%
17,COc1ccccc1Nc1c2c(nc3ccc(NC(=O)/C=C/c4cc(OC)c(OC)c(OC)c4)cc13)CCCC2,0.792%
18,CCOCCCNC(=O)c1c(NC(=O)Cc2coc3ccc(C)cc23)sc2c1CCC2,-1.11%
19,Cc1cc(C(=O)CCl)c(C)n1CC1COc2ccccc2O1 (configuration not stated),45.8% (active)
20,CCOc1ccc(NC(=O)COc2ccc(C(=O)NC3CCCc4ccccc43)cc2OC)cc1 (configuration not stated),3.25%
21,O=C(NC1CCCCC1)c1ccc(Cn2c(SCc3ccccc3)nc3cccnc32)cc1,7.91%
22,NS(=O)(=O)c1cccc(NC(=O)CSc2nc3ccccc3n2-c2ccccc2)c1,41.7% (active)

row,SMILES,enhancement
1,COc1ccc(CCN2C(=O)c3oc4cc(C)cc(C)c4c(=O)c3C2c2ccccc2F)cc1OC (configuration not stated),-0.372%
2,Cc1ccc(O)c(NC(=O)c2cc(-c3ccc(F)cc3)no2)c1,-8.05%
3,Cc1cccc(N2CCN(C(=O)CN(C)S(=O)(=O)c3ccc4c(c3)CCC(=O)N4)CC2)c1C,2.84%
4,COc1ccc(CCNC(=O)CCc2ccccc2O)cc1OC,-5.5%
5,Cc1ccccc1NC(=O)Cn1c(=O)n(CCCCC(=O)NCc2ccccc2Cl)c(=O)c2ccccc21,2.95%
6,O=C(NCc1ccc2c(c1)OCO2)C12CC3CC(CC(C3)C1)C2,-3.78%
7,COc1ccc2nc(SCC(=O)Nc3c(C)cc(C)cc3C)[nH]c2c1,0.227%
8,Cc1ccc(NC(=O)CSc2nc3c([nH]c4ccccc43)c(=O)n2-c2ccccc2)c(C)c1,39.6% (active)
9,CCCCn1c(N)c(N(CCOC)C(=O)c2cccc(S(=O)(=O)N(C)c3ccccc3)c2)c(=O)[nH]c1=O,-3.31%
10,O=C(Nc1ccccc1)c1ccccc1NC(=O)C(F)(F)F,-2.9%
11,CC(C)C(=O)N1CCN(c2nc(-c3ccccc3)c3c(c2C#N)CC(C)(C)OC3)CC1,-1.59%
12,Cc1cc(C)c(NC(=O)CCc2c(C)nc3c(c(C)nn3C(C)(C)C)c2C)c(C)c1,31% (active)
13,O=C(c1ccc2c(c1)N(Cc1ccccc1F)C(=O)c1ccccc1S2(=O)=O)N1CCOCC1,16.1%
14,Cc1nc2cccnc2nc1C,1.62%
15,Nc1ncc(S(=O)(=O)Nc2ccc(OC(F)(F)F)cc2)cn1,-5.87%
16,N#Cc1ccc(Oc2cc(C(F)(F)F)nc(-c3ccccn3)n2)cc1,55.8% (active)
17,CCOc1ccc(NC(=O)C2CCN(S(=O)(=O)c3cc(-c4noc(C)n4)ccc3C)CC2)cc1,0.0598%
18,CCOC(=O)N1CCC(NC(=O)c2cnn(-c3cccc(C)c3)c2C2CCN(C(=O)OC(C)(C)C)CC2)CC1,5.75%
19,Cc1cc(OC(C)C(=O)Nc2sc3c(c2C(N)=O)CCCC3)ccc1Cl (configuration not stated),34.9% (active)
20,CCN1CCN(Cc2c(O)ccc3oc(C)c(C(=O)Nc4ccc(C)cc4C)c23)CC1,4.91%
21,Cc1cccc(Cn2c(CN3CCC(C(=O)NCc4ccccc4Cl)CC3)cc3ccccc32)c1,-3.11%
22,CCn1c(SCC(=O)N(C)C2CCS(=O)(=O)C2)nnc1-c1cccs1 (configuration not stated),2.93%

row,SMILES,enhancement
1,CC(=O)c1cc(NC(=O)c2ccccc2)c(=O)oc1/C=C/N(C)C,31.6% (active)
2,COc1ccccc1C(=O)NCC(=O)NCCSc1ccc(Br)cc1,0.828%
3,CCCN(CCC)CCCNC(=O)Cn1ncc2c3ccccc3n(Cc3ccccc3)c2c1=O,3.33%
4,CN(C)c1ccc(NC(=O)CSc2nc(-c3ccco3)cc(C(F)(F)F)n2)cc1,10.8%
5,N#Cc1ccccc1Cn1cnc2nc3c(cc2c1=O)CCCC3,2.65%
6,CCOc1cc2[nH]c(=O)n(Cc3ccc(C(=O)NCCN(CC)CC)cc3)c(=O)c2cc1OCC,6.62%
7,NC(=O)CSc1nc2c(oc3ccccc32)c(=O)n1Cc1ccccc1,-1.53%
8,CCNC(=O)c1ccc(OCC(=O)Nc2ccc(F)cc2)c(OC)c1,13.5%
9,Cc1csc(CN(C)C(=O)CC2C(=O)NCCN2CC(C)(C)C)n1 (configuration not stated),44.2% (active)
10,Cc1nn(Cc2ccccc2)c(C)c1C(=O)N1CCN(CC(=O)Nc2ccccc2Cl)CC1,66.2% (active)
11,O=C(CN1C(=O)c2cccc3cccc1c23)Nc1ccccc1,43.7% (active)
12,COc1ccc(Cc2nc3ccc(C(=O)NCc4ccccc4Cl)cc3o2)cc1,3.9%
13,C=CCO/N=C/C1=C(O)C(C(=O)OC)C(C)(C)CC1=O (configuration not stated),-2.52%
14,CCn1c(SCC(=O)Nc2nccs2)nnc1-c1ccncc1,1.36%
15,CCOc1cccc2cc(-c3cn4c(n3)sc3cc(C)ccc34)c(=O)oc12,-0.977%
16,Cc1ccc(CCNC(=O)c2ccc3c(c2)nc2n3CCC(C)C2)cc1 (configuration not stated),-2.39%
17,Cc1ccc(-n2nc(CO)c(C(=O)NCCc3ccccc3)n2)cc1,-1.1%
18,N#CN1CCC(NS(=O)(=O)c2cccc(F)c2)C1 (configuration not stated),-3.49%
19,Cc1ccc(NC(=O)c2cn3c4c(ccc(Cl)c4c2=O)OC(C)C3)cc1C (configuration not stated),6.65%
20,Cc1ccc(S(=O)(=O)N2CCN(C(=O)c3cccs3)CC2)cc1,0.403%
21,COC(=O)c1ccc(NC(=O)CCc2c(C)nc3c(c(C)nn3-c3ccc(C)cc3)c2C)cc1,0.187%

# Reference: PubChem BioAssay AID493056 (National Center for Advancing Translational Sciences (NCATS), 2011)
